This passage reports outcome and AC50 results from PubChem BioAssay (EPA / NIEHS).

Assay [1] in a line: ATG_Sox_CIS: Attagene CIS-FACTORIAL HepG2 Assay for human SRY-box transcription factor (SOX) (AID 2282960). Particulars: HepG2 Attagene cis-factorial SOX reporter, mRNA; actives raise or lower the signal. In outline: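 After 24 h of chemical treatment, transfected HepG2 reporter cells are lysed for total RNA. Transcript levels come from RT-PCR with labelled primer extension and capillary electrophoresis, analysed bidirectionally versus DMSO.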

Assay [2] concerns the target Transcription factor Sp1 (Homo sapiens) (UniProt P08047). The assay is described as follows: ATG_Sp1_CIS: Attagene CIS-FACTORIAL HepG2 Assay for human Specificity Protein 1 (Sp1) (AID 2282961). Particulars: HepG2 Sp1 cis-reporter transcription, actives raise or lower the signal. In outline:
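Sp1-driven reporter mRNA, read as capillary electrophoresis fluorescence after RT-PCR, in transiently transfected HepG2 cells dosed for 24 h; signal change in either direction relative to DMSO.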

The nature of assay [3]: ATG_SREBP_CIS: Attagene CIS-FACTORIAL HepG2 Assay for human Sterol Regulatory Element Binding (SREBP) (AID 2282962). Particulars: HepG2 Attagene cis-factorial SREBP reporter, mRNA; actives raise or lower the signal. In outline: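 Values derive from bidirectional curve fitting with DMSO as baseline. The underlying measurement is reporter mRNA from cis-element-regulated units in transiently transfected HepG2, quantified by RT-PCR and capillary electrophoresis after 24 h exposure.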

The target in assay [4] is Signal transducer and activator of transcription 3 (Homo sapiens) (UniProt P40763). The assay is described as follows: ATG_STAT3_CIS: Attagene CIS-FACTORIAL HepG2 Assay for human Signal Transducer and Activator of Transcription 3 (STAT3) (AID 2282963). The settings on record: HepG2, Attagene cis-factorial STAT3 reporter transcription; actives raise or lower the signal. A digest of the protocol:
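Fluorescence intensity of 6-FAM-labelled reporter fragments, separated by capillary electrophoresis after RT-PCR, gave the signal. Cells were HepG2 transfected with cis-element reporter units and treated 24 h; fitting was bidirectional relative to DMSO.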

A short description of assay [5]: ATG_TA_CIS: Attagene CIS-FACTORIAL HepG2 Assay for human TA Basal Promoter (AID 2282964). The settings on record: HepG2 Attagene CIS-factorial TA basal promoter reporter; actives raise or lower the signal. In outline:
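Steps: transfect HepG2 with MRTUs; dose 24 h; isolate RNA, DNase-treat, reverse-transcribe; PCR and FAM-label reporter cDNA; digest with HpaI 2h at 37 C; run capillary electrophoresis. Activity fitted both directions against DMSO.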

The nature of assay [6]: ATG_TCF_b_cat_CIS: Attagene CIS-FACTORIAL HepG2 Assay for human T-Cell-Factor with beta-catenin (TCF/b-cat) (AID 2282965). Particulars: HepG2 TCF/beta-catenin cis-reporter transcription, actives raise or lower the signal. A digest of the protocol: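 Cells of the HepG2 line carry transiently transfected reporter units whose promoters respond to endogenous factors. Twenty-four hours post-dosing, reporter mRNA induction is measured by fluorescent RT-PCR and capillary electrophoresis, with DMSO as baseline.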

Assay [7] can be described thus: ATG_TAL_CIS: Attagene CIS-FACTORIAL HepG2 Assay for human TAL Basal Promoter (AID 2282966).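 Also: background control endpoint measuring basal TAL promoter reporter mRNA not a specific factor.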 The settings on record: HepG2 Attagene cis-factorial TAL promoter reporter; actives raise or lower the signal. In outline: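 Endogenous transcription-factor activity is sensed in HepG2 cells through transfected cis-promoter reporter constructs. After 24 h dosing, reporter transcripts are quantified by RT-PCR and capillary electrophoresis. Gain or loss of signal is fitted relative to DMSO.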

A short description of assay [8]: ATG_TGFb_CIS: Attagene CIS-FACTORIAL HepG2 Assay for human Transforming Growth Factor (TGF) (AID 2282967). Particulars: HepG2 Attagene CIS TGFb reporter, mRNA transcription; actives raise or lower the signal. In outline:
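Cells were dosed for 24 hours, after which total RNA was reverse-transcribed and reporter sequences amplified, labeled and sized by capillary electrophoresis. Activity was fitted in both directions against DMSO.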

The target of assay [9] is Steroid hormone receptor ERR1 (Homo sapiens) (UniProt P11474). The assay is described as follows: ATG_ERRa_TRANS: Attagene TRANS-FACTORIAL HepG2 Assay for human Estrogen-Related Receptor alpha (ERRa) (AID 2282971; active = hit-call score of the fitted dose curve at least 0.9, where 1 is the maximum). The settings on record: HepG2 Attagene TRANS reporter, ERRa transactivation. A digest of the protocol:
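HepG2 cells were transiently transfected with multiple GAL4-UAS reporter units, then dosed with compound for 24 h. Total RNA was reverse-transcribed, reporter cDNA PCR-amplified and fluorescently labelled, and fragments resolved by capillary electrophoresis; induction was compared with DMSO.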

In assay [10] the target is X-box-binding protein 1 (Homo sapiens) (UniProt P17861). As to the kind of experiment: ATG_Xbp1_CIS: Attagene CIS-FACTORIAL HepG2 Assay for human X-box Binding Protein 1 (XBP1) (AID 2282972). The settings on record: HepG2 XBP1 cis-element reporter, Attagene multiplex; actives raise or lower the signal. In outline: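 Human hepatoma HepG2, cis-element reporter system, 24 h treatment; mRNA quantified by RT-PCR/CE fluorescence; fit relative to DMSO.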
X-box-binding protein 1 (Homo sapiens), sequence (P17861 whole entry, looked up): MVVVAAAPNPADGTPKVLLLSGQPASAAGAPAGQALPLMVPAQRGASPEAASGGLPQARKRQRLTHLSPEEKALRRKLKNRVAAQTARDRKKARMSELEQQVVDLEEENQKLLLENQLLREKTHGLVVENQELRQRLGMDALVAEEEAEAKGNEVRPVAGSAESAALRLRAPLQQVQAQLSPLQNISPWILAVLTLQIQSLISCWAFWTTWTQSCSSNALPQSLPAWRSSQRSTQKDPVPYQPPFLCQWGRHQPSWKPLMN

The target in assay [11] is Estrogen-related receptor gamma (Homo sapiens) (UniProt P62508). As to the kind of experiment: ATG_ERRg_TRANS: Attagene TRANS-FACTORIAL HepG2 Assay for human Estrogen-Related Receptor gamma (ERRg) (AID 2282977; active = hit-call score of the fitted dose curve at least 0.9, where 1 is the maximum;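 also: hits increase reporter signal over DMSO so potencies reflect activators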). The settings on record: HepG2 Attagene TRANS reporter, ERRg transactivation. A digest of the protocol: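 Exogenous NR-Gal4 chimera activity measured as reporter transcript induction after 24 h in transiently transfected HepG2 cells. RNA reverse-transcribed, PCR-amplified, 6-FAM-labelled and resolved by capillary electrophoresis; increase over DMSO baseline.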
Estrogen-related receptor gamma (Homo sapiens), sequence (P62508 whole entry, looked up, the tested form may be a part): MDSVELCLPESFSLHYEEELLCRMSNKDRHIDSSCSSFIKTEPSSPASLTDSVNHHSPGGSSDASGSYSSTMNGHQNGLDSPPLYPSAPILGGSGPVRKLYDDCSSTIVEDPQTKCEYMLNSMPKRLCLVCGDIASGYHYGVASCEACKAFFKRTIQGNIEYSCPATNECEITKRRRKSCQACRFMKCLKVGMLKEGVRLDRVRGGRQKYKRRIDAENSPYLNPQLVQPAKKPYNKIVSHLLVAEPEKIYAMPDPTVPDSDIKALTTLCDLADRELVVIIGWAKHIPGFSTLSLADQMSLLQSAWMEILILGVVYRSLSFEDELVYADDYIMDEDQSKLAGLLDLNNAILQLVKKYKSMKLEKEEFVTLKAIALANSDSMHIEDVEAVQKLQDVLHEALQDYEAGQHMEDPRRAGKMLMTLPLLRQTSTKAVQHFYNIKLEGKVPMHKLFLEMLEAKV

The target of assay [12] is Bile acid receptor (Homo sapiens) (UniProt Q96RI1). As to the kind of experiment: ATG_FXR_TRANS: Attagene TRANS-FACTORIAL HepG2 Assay for Farnesoid X Receptor (FXR) (AID 2282979; active = hit-call score of the fitted dose curve at least 0.9, where 1 is the maximum;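 also: hits raise reporter mRNA above DMSO so AC50 marks FXR activation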). The settings on record: HepG2 Attagene TRANS FXR-GAL4 reporter transcription. A digest of the protocol:
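Chimeric FXR-GAL4 activity in transiently transfected human HepG2 liver cells is scored as induction of reporter mRNA after 24 h of dosing. Detection uses RT-PCR with fluorescent labelling and capillary electrophoresis, with DMSO serving as baseline.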

A short description of assay [13]: ATG_M_19_TRANS: Attagene TRANS-FACTORIAL HepG2 Assay for M19 Transcription Factor (Internal Marker) (AID 2282974; active = hit-call score of the fitted dose curve at least 0.9, where 1 is the maximum). The settings on record: HepG2 Attagene TRANS-FACTORIAL M19 internal marker reporter. In outline:
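Measured here: internal-marker reporter transcript from HepG2 cells transfected with MRTUs, harvested at 24 h. cDNA PCR products were 6-FAM labelled by primer extension, cut with HpaI for 2 h at 37 C, and resolved by CE.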

The target of assay [14] is Glucocorticoid receptor (Homo sapiens) (UniProt P04150). The assay is described as follows: ATG_GR_TRANS: Attagene TRANS-FACTORIAL HepG2 Assay for human Glucocorticoid Receptor (GR) (AID 2282978; active = hit-call score of the fitted dose curve at least 0.9, where 1 is the maximum;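 also: activators score as hits since higher reporter transcript over DMSO is fitted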). The settings on record: HepG2 Attagene TRANS GR reporter, mRNA transcription. In outline:
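Measurement of GAL4-UAS-driven reporter mRNA in human HepG2 liver cells 24 h post-dosing, using RT-PCR with fluorescent labelling and capillary electrophoresis; the transfected constructs report exogenous NR-GAL4 chimera activity, fitted upward against DMSO.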

A short description of assay [15]: ATG_VDRE_CIS: Attagene CIS-FACTORIAL HepG2 Assay for human Vitamin D Receptor Element (VDRE) (AID 2282968). Particulars: HepG2 VDRE cis-reporter transcription, actives raise or lower the signal. A digest of the protocol: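 Compounds were applied for 24 h to HepG2 cells transfected with promoter-regulated reporter units. Total RNA was reverse-transcribed, and reporter amplicons were fluorescently labelled and sized by capillary electrophoresis.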

Assay [16] is described as follows: ATG_GAL4_TRANS: Attagene TRANS-FACTORIAL HepG2 Assay for GAL4 (Internal Marker) (AID 2282976; active = hit-call score of the fitted dose curve at least 0.9, where 1 is the maximum). The settings on record: HepG2 Attagene TRANS GAL4 internal marker reporter. A digest of the protocol:
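Fluorescence from capillary electrophoresis of labelled RT-PCR products quantifies reporter mRNA induction after 24 h dosing of HepG2 cells carrying transfected GAL4-UAS reporter transcription units. Vehicle DMSO serves as baseline.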

The target of assay [17] is Nuclear receptor subfamily 1 group I member 3 (Homo sapiens) (UniProt Q14994). The assay is described as follows: ATG_CAR_TRANS: Attagene TRANS-FACTORIAL HepG2 Assay for human Constitutive Androstane Receptor (CAR) (AID 2282969; active = hit-call score of the fitted dose curve at least 0.9, where 1 is the maximum;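 also: activators raise reporter mRNA above DMSO so AC50 marks induction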). The settings on record: HepG2 Attagene TRANS-FACTORIAL CAR reporter. In outline: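 Transiently transfected HepG2, multiplex TRANS reporters (CAR-Gal4 chimera driving GAL4-UAS reporter). 24 h dosing. Readout: reporter transcript by RT-PCR + capillary electrophoresis, fluorescence intensity; positive direction vs DMSO.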
Nuclear receptor subfamily 1 group I member 3 (Homo sapiens), sequence (Q14994 whole entry, looked up, the tested form may be a part): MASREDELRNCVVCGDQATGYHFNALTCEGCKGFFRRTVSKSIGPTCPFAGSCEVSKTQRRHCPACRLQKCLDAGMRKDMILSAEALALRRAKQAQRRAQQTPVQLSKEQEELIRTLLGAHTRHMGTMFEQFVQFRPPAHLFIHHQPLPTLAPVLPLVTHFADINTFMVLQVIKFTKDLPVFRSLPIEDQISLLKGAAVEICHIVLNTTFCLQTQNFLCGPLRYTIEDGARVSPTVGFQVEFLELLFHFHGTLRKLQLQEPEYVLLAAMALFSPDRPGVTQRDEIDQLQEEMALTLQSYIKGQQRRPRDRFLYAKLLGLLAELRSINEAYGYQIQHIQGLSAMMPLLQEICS

Structures are written as SMILES. Records with an inconclusive call do not appear. Calls of active or inactive are those of the source. The calls were made as follows, unless noted: active = hit-call score of the fitted dose curve at least 0.9, where 1 is the maximum; inactive = score below 0.9.

Steroid hormone receptor ERR1 (Homo sapiens), sequence (P11474 whole entry, looked up, the tested form may be a part): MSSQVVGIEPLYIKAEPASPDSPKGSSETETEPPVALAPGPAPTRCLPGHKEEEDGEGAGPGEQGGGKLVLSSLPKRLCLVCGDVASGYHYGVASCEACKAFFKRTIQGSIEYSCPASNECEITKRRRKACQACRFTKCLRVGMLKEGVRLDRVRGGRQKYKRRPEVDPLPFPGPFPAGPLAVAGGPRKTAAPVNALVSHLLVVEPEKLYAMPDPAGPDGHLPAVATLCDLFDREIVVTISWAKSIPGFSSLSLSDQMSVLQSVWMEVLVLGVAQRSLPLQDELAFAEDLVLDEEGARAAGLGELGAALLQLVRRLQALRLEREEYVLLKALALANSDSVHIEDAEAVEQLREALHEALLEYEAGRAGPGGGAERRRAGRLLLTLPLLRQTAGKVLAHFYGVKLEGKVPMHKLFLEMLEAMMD
Bile acid receptor (Homo sapiens), sequence (Q96RI1 whole entry, looked up, the tested form may be a part): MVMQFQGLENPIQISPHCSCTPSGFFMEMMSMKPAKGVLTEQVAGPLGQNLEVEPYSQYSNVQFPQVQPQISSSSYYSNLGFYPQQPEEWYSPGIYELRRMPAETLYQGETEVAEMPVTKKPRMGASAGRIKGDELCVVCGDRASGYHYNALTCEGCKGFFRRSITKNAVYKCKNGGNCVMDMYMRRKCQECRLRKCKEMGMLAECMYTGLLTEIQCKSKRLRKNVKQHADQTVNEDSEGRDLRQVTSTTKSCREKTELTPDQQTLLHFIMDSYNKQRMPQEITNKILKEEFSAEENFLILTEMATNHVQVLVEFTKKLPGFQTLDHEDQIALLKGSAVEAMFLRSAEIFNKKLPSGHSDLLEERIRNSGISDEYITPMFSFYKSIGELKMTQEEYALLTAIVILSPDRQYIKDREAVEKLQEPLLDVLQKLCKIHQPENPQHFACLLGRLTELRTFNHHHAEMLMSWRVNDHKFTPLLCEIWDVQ
Signal transducer and activator of transcription 3 (Homo sapiens), sequence (P40763 whole entry, looked up, the tested form may be a part): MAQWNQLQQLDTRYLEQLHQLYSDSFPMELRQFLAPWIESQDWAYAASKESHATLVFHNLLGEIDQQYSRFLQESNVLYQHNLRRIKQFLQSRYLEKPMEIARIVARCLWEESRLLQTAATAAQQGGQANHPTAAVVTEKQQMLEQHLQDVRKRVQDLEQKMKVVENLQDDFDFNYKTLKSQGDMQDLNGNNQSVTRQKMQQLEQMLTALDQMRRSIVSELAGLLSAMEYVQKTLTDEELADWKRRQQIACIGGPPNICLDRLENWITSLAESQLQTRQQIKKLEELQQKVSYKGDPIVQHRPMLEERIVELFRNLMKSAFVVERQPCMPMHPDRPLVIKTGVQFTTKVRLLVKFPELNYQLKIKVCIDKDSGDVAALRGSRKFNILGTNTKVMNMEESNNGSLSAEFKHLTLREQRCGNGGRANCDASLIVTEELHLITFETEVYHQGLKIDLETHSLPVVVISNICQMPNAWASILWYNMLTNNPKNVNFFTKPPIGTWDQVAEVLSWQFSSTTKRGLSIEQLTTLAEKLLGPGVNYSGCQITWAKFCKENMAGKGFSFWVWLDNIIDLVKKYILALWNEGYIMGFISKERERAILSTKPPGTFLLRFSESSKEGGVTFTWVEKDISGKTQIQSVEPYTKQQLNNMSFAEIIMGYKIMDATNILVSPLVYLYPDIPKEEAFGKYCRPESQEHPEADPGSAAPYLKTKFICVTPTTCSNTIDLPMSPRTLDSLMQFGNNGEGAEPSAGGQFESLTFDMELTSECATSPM
Glucocorticoid receptor (Homo sapiens), sequence (P04150 whole entry, looked up, the tested form may be a part): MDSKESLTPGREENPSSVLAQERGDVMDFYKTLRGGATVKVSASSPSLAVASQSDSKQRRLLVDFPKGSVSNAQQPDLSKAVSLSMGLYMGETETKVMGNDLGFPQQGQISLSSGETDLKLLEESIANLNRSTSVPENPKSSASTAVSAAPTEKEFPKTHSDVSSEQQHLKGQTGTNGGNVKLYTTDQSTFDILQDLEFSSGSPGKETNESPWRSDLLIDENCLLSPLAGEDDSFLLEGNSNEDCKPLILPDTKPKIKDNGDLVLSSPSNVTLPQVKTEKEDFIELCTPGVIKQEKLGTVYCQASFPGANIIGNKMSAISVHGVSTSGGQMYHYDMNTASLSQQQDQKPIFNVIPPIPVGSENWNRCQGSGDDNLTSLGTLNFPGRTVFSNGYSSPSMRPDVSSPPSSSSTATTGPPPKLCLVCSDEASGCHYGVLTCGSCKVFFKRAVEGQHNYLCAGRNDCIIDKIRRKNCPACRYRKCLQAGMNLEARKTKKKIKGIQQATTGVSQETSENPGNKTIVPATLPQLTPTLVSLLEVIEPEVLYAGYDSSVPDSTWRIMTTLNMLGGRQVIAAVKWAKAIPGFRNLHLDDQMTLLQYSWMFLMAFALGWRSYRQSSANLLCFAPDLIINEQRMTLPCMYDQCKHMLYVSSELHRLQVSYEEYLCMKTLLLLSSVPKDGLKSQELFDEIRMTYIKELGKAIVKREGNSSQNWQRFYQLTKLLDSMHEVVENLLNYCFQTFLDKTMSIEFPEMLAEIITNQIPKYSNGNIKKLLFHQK
Transcription factor Sp1 (Homo sapiens), sequence (P08047 whole entry, looked up): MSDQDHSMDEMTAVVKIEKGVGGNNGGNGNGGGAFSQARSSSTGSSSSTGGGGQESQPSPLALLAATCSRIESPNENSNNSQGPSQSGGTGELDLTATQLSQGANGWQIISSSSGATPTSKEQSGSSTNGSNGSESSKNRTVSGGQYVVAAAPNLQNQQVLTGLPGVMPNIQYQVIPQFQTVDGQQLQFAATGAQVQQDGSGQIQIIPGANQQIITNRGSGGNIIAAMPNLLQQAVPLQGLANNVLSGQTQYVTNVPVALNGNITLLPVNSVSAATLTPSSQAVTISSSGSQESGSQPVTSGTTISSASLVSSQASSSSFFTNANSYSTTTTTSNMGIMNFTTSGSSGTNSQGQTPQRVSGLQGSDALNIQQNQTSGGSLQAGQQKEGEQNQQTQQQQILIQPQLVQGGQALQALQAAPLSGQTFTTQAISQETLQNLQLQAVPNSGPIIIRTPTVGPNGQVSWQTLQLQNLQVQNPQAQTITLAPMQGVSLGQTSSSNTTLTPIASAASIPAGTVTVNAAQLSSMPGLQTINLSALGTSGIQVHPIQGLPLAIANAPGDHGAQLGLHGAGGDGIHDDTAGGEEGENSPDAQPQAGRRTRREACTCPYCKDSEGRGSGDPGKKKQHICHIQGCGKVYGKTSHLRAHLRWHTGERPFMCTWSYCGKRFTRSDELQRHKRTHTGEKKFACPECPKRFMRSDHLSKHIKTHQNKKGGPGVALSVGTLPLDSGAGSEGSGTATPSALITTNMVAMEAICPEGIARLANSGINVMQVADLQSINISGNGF

As to `C=CC(=O)OCC(COC(=O)C=C)(COC(=O)C=C)COC(=O)C=C`, the result in assay [1], in assay [3], in assay [4], in assay [5], in [7] and in [8] was inactive. For the same compound, the compound was called inactive in assay [9] and in [12]. For the same compound, the AC50 in assay [2] was 8.41 µM (active); in assay [6] it was 8.6 µM (active); in [10], 8.13 µM (active); in assay [11], 100 µM (active).

`CNC(=O)CSP(=O)(OC)OC`: the call in assay [1], in [2], in [3], in [4], in assay [5] and in assay [6] was inactive. Also, the outcome in assay [7], in assay [8], in [10], in [13], in [14] and in [12] was inactive.

With `C=CCc1ccccc1O`, the call in assay [1], in assay [2], in assay [3], in assay [4], in assay [5] and in assay [6] was inactive. Also, the call in [7], in assay [8], in [15], in assay [10], in assay [13] and in assay [16] was inactive. Moreover, the call in [11], in [14] and in [12] was inactive.

Take `OC[P+](CO)(CO)CO`: the compound was classed as inactive in assay [1], in assay [2], in [3], in assay [4], in [5] and in assay [6]. For the same compound, the compound was classed as inactive in [7], in [8], in assay [15], in assay [10], in assay [16] and in assay [14].

Turning to `CC(c1ccc(O)cc1)c1ccc(O)cc1`, the call in [1], in assay [2], in assay [3], in assay [4], in assay [5] and in [7] was inactive. The compound was classed as inactive in assay [8], in assay [17], in assay [9], in [13], in assay [11] and in [14]. In [10], the half-maximal activity concentration (AC50) was 130 µM (active).

With `OCCN(CCO)CCO`, the call in assay [1], in [2], in [3], in [4], in assay [5] and in [6] was inactive. Besides, the outcome in assay [7], in assay [8], in assay [10] and in [16] was inactive.

As to `O=c1[nH]c(=O)n(Cl)c(=O)n1Cl`, the result in assay [1], in assay [2], in assay [3], in [4], in [5] and in [6] was inactive. The compound was classed as inactive in assay [7], in [8], in assay [9], in [10], in [16] and in assay [11]. In [14], the call was inactive.

On to `O=C(CBr)c1ccc(O)cc1`, for which the compound was classed as inactive in assay [1], in [2], in [3], in assay [4], in assay [5] and in assay [6]. Further, the compound was classed as inactive in assay [7], in assay [8], in assay [15], in [10], in assay [13] and in assay [11].

`CCC[CH2][Sn]([CH2]CCC)([CH2]CCC)[CH2]CCC`: the AC50 in assay [1] is 11.1 µM (active); in assay [2], 9.76 µM (active); in assay [3], 2.82 µM (active); in assay [4], 11.1 µM (active); in [5] it was 17.1 µM (active); in assay [6] it was 15.3 µM (active). Also, the AC50 in assay [15] is 4.44 µM (active). The compound was classed as inactive in [7], in assay [8], in assay [10], in [13], in assay [14] and in assay [12].

A word on the AC50: it is the concentration at which the activity in the assay is half-maximal.
